Hit rate of the full screen: of about 2,300 compounds, about 330 (14%) showed activity.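 How the source made its calls: active = median modified Z-score above 1.96; inactive = 1.96 or below.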 The list is a sample of the results.
What follows are molecules tested on HepG2 Srxn1-GFP reporter cells (+30 nM CDDO-Me) (assay: Srxn1-GFP intensity median modified Z-score relative to plate median; higher = stronger NRF2 / oxidative stress reporter activation, active = hit call of the paper). Conditions: 10 µM; exposure time: 24h.
Method in brief: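 The modified Z-score of GFP intensity was computed per plate, and the median over replicates is reported. HepG2 Srxn1-GFP BAC reporter cells in three replicate plates were treated for 24 h with compound at 10 μM plus an NRF2 activator at 30 nM (≤0.1% DMSO). Per-cell cytoplasmic GFP came from confocal images, excluding those with under 100 cells, and scaling used 1.4826 × median absolute deviation.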

Srxn1-GFP intensity median modified Z-score, active:
COc1c(O)cc2oc3cc(O)c(CC=C(C)C)c(O)c3c(=O)c2c1C=CC(C)C [euspeclibcmpd1547] 34.4
CC(C)(O)c1ccccc1CC[C@@H](SCC1(CC(=O)O)CC1)c1cccc(/C=C/c2ccc3ccc(Cl)cc3n2)c1 [euspeclibcmpd2362] 8.32
COc1ccc2cc1Oc1ccc(cc1)C[C@H]1c3cc(c(OC)cc3CCN1C)Oc1c(OC)c(OC)cc3c1[C@H](C2)N(C)CC3 [euspeclibcmpd1476] 21.7
Cc1ccc(-c2cc(C(F)(F)F)nn2-c2ccc(S(N)(=O)=O)cc2)cc1 [euspeclibcmpd595] 2.01
Cc1[nH]c(=O)c(C#N)cc1-c1ccncc1 [euspeclibcmpd1241] 2.87
Clc1ccc(CSC(Cn2ccnc2)c2ccc(Cl)cc2Cl)cc1 (centres undefined) [euspeclibcmpd401] 22.5
C=C1C(=O)O[C@@H]2C[C@@]3(C)CCC[C@H](C)C3=C[C@H]12 [euspeclibcmpd1482] 10.2
CC(C)n1c(C=CC(O)CC(O)CC(=O)O)c(-c2ccc(F)cc2)c2ccccc21 (centres undefined) [euspeclibcmpd1968] 3.35
CO[C@H]1CC(O[C@@H]2/C(C)=C/C[C@@H]3C[C@@H](C[C@]4(CC[C@H](C)[C@@H](C5CCCCC5)O4)O3)OC(=O)C3=CC(C)C(=NO)C4OC/C(=C\C=C\[C@@H]2C)[C@@]34O)O[C@@H](C)C1O (some centres undefined) [euspeclibcmpd601] 8.72
C#CCCCCCCCCCCCC(O)CC(O)COC(C)=O (centres undefined) [euspeclibcmpd1372] 3.35
CCn1c2cc(=N)ccc-2c2ccc(N)cc2c1-c1ccccc1 [euspeclibcmpd1148] 4.33
Cc1cc(-n2c(=O)[nH]c(=O)n(C)c2=O)ccc1Oc1ccc(SC(F)(F)F)cc1 [euspeclibcmpd839] 2.22
S=c1[nH]cnc2[nH]cnc12 [euspeclibcmpd183] 59.5
CC(=O)O[C@H]1CC[C@@]2(C)C(C[C@@H](OC(C)=O)[C@]3(C)C2CC[C@@]2(C)[C@H](c4ccoc4)OC(=O)C4O[C@]423)C1(C)C (some centres undefined) [euspeclibcmpd2319] 5.12
O=C1OC2(c3ccc(O)cc3Oc3cc(O)ccc32)c2ccccc21 [euspeclibcmpd769] 2.16
C=C(NC(=O)C(C)=NC(=O)c1csc(C2=NC3c4csc(n4)C4NC(=O)c5csc(n5)C(C(C)(O)C(C)O)NC(=O)C5CSC(=N5)C(=CC)NC(=O)C(C(C)O)NC(=O)c5csc(n5)C3(CC2)NC(=O)C(C)NC(=O)/C(C)=N/C(=O)C(C)NC(=O)C(C(C)CC)NC2C=Cc3c(C(C)O)cc(nc3C2O)C(=O)OC4C)n1)C(N)=O (centres undefined) [euspeclibcmpd703] 19.1

Srxn1-GFP intensity median modified Z-score, inactive:
CC1CC(=O)NN=C1c1ccc(NN=C(C#N)C#N)cc1 (stereo not drawn) [euspeclibcmpd481] 0.356
O=C(O)/C=C/C=C/c1ccc2c(c1)OCO2 [euspeclibcmpd1736] -0.462
N=c1nc(-c2cc(Cl)ccc2Cl)[nH]c(=N)[nH]1 [euspeclibcmpd1188] 0.145
COC1=CC(=O)C(C(=O)c2ccccc2)=CC1=O [euspeclibcmpd1986] -0.559
COc1ccc2c(=O)ccoc2c1 [euspeclibcmpd1397] 0.575
C[C@]12C=CC(=O)CC1=CCC1C3C[C@@H](O)[C@](O)(C(=O)CO)[C@@]3(C)C[C@H](O)[C@@]12F (some centres undefined) [euspeclibcmpd302] -0.809
NC(=O)c1ccc([N+](=O)[O-])cc1Cl [euspeclibcmpd514] -0.559
COc1ccc(C(=O)c2ccc(O)cc2)c(O)c1O [euspeclibcmpd1507] -0.213
Cc1nc(=N)c(C[n+]2csc(CCO)c2C)c[nH]1 [euspeclibcmpd454] -0.15
O=S(=O)(O)c1cc(I)c(O)c2ncccc12 [euspeclibcmpd2311] -0.435
NNCCc1ccccc1 [euspeclibcmpd231] 0.202
CN[C@H]1C[C@@H](N)[C@H](O)[C@@H](O[C@@H]2O[C@H](CO)[C@@H]3OC4(O[C@@H]3[C@@H]2O)O[C@H](C(N)CO)[C@H](O)[C@H](O)[C@H]4O)[C@@H]1O (some centres undefined) [euspeclibcmpd1459] -0.136
NC(=O)CN1CCCCCCC1=O 0.32
CC(CS)C(=O)N1CCCC1C(=O)O (centres undefined) [euspeclibcmpd337] -0.273
Cc1c(C)c2c(c(C)c1O)CCC(C)(C(=O)O)O2 (centres undefined) [euspeclibcmpd1989] -0.727
C=CC/C1=C\C(C)C[C@H](C)C[C@H](OC)[C@H]2O[C@@](O)(C(=O)C(=O)N3CCCCC3C(=O)O[C@H](/C(C)=C/C3CC[C@@H](O)[C@H](OC)C3)[C@H](C)[C@@H](O)CC1=O)[C@H](C)C[C@@H]2OC (some centres undefined) [euspeclibcmpd642] 0.0384
CN1CCN(C(=O)Oc2c3nccnc3c(O)n2-c2ccc(Cl)cn2)CC1 [euspeclibcmpd2130] -0.245
O=C1CCC(N2C(=O)c3ccccc3C2=O)C(=O)N1 (centres undefined) [euspeclibcmpd588] -0.192
CC(=O)OCC(=O)C1CCC2C3CC=C4C[C@@H](O)CC[C@]4(C)C3CC[C@]12C (some centres undefined) [euspeclibcmpd1443] 0.217
CCC(=O)O[C@]1(C(=O)SCF)[C@H](C)CC2C3CC(F)=C4CC(=O)C=C[C@]4(C)C3(F)[C@@H](O)C[C@@]21C (some centres undefined) [euspeclibcmpd975] -0.942
CC(=O)N[C@@H]1[C@@H](OC(C)C(=O)O)[C@H](O)[C@@H](CO)O[C@H]1O (some centres undefined) [euspeclibcmpd2433] -0.153
CC(=O)O[C@]1(C(C)=O)CCC2C3=CC(C)=C4CC(=O)CCC4(C)C3CCC21C (some centres undefined) [euspeclibcmpd180] 0.562
CC(=O)OC1CCC2(C)C(=CCC3C2CCC2(C)C(C(=O)O)CCC32)C1 (centres undefined) 0.226
N#Cc1ccc(C(c2ccc(C#N)cc2)n2cncn2)cc1 [euspeclibcmpd693] -0.19
O=S(=O)(c1ccc(Cl)nc1)N(CC1CCCO1)C1CCSC1 (centres undefined) 1.21
CCN(CC)CCNC(=O)c1cc(Br)c(N)cc1OC [euspeclibcmpd1122] 0
O=c1oc2ccccc2cc1O [euspeclibcmpd2250] -0.381
O=C(OCc1cc([N+](=O)[O-])cc2c1OCOC2)C12CC3CC(CC(Br)(C3)C1)C2 1.38
C[C@]12CC[C@@H](O)C[C@H]1CCc1ccccc12 [euspeclibcmpd1508] -0.327
CO[C@H]1/C=C/O[C@@]2(C)Oc3c(C)c(O)c4c(O)/c(c(=CNN5CCN(C)CC5)c(O)c4c3C2=O)=N\C(=O)/C(C)=C\C=C\C(C)[C@H](O)[C@@H](C)[C@@H](O)[C@@H](C)[C@@H](OC(C)=O)[C@@H]1C (some centres undefined) [euspeclibcmpd263] -0.401
O=c1n(CCCN2CCN(c3cccc(Cl)c3)CC2)nc2ccccn12 [euspeclibcmpd533] 0
COc1cc(C)c2c(c1C=O)Oc1c(c(C)c(O)c3c(O)oc(O)c13)OC2=O [euspeclibcmpd1947] 0.6
O=C1OC(c2ccc(O)cc2)(c2ccc(O)cc2)c2ccccc21 [euspeclibcmpd234] 1.62
CC(C)N=c1nccc[nH]1 [euspeclibcmpd1194] -0.779
OC[C@H](O)C(O)[C@@H](O)CO [euspeclibcmpd2128] -0.222
COc1cc2occ(-c3ccc(OC)c(OC)c3OC)c(=O)c2cc1OC [euspeclibcmpd2240] 0.129
C/C(=C\CO)CC[C@H](C)CCC[C@H](C)CCCC(C)C [euspeclibcmpd1621] -0.0936
N=c1[nH]c2c(c(=O)[nH]1)N(C=O)C(CNc1ccc(C(=O)NC(CCC(=O)O)C(=O)O)cc1)CN2 (centres undefined) [euspeclibcmpd2313] -0.0509
NC(=O)C1CCCN1C(=O)C(Cc1c[nH]cn1)NC(O)c1ccc(O)[nH]1 (stereo not drawn) [euspeclibcmpd919] 0.145
N#Cc1ccc(C(=O)NCCCCN2CCOCC2)cc1 0.374
C[C@]12C=CC(=O)CC1=CCC1C2[C@@H](O)C[C@@]2(C)C1CC[C@]2(O)C(=O)COP(=O)(O)O (some centres undefined) [euspeclibcmpd2287] 0.582
CC(OC(=O)c1cc(Cl)ccc1O)C(=O)Nc1ccc([N+](=O)[O-])cc1Cl (centres undefined) 1.24
CCC(=O)c1ccc(O)cc1 [euspeclibcmpd1262] 0.156
CC1(C)OC(=O)NC1=O [euspeclibcmpd99] 0.00531
CCC(CCC(C)[C@H]1CCC2C3CC=C4C[C@@H](OC(C)=O)CC[C@]4(C)C3CC[C@@]21C)C(C)C (some centres undefined) [euspeclibcmpd1595] -0.573
Cn1nnnc1SC=C1CSC2C(NC(=O)C(O)c3ccccc3)C(=O)N2C1C(=O)O (centres undefined) [euspeclibcmpd2229] -0.103
O=C(O)C1=C(CCO)O[C@@H]2CC(=O)N12 [euspeclibcmpd2294] 0.746
C[N+](C)(C)C[C@H](O)CC(=O)O [euspeclibcmpd2087] -0.18
Cc1c(N=c2[nH]cccc2C(=O)O)cccc1C(F)(F)F [euspeclibcmpd1313] 0.328
CC(C)NCC(O)COc1ccc(CC(N)=O)cc1 (centres undefined) [euspeclibcmpd387] -0.166
NC(=O)COC(=O)c1ccccc1Nc1cccc(C(F)(F)F)c1 1.26
COc1cc(C)c2c(=O)c(-c3ccccc3)coc2c1 [euspeclibcmpd1711] 0.917
COC(=O)/C=C/C(C)=C/C=C/C(C)=C/C=C/C=C(C)/C=C/C=C(C)/C=C/C(=O)O [euspeclibcmpd2376] -0.19

Source: the supplement of paper PMC10498489
